Reference: PubChem BioAssay (NCI)
Compounds without any hit were thinned out: in the full panel of roughly 79,000, 15% have a hit. Values without a mark were called inactive. Active and inactive are the calls of the source. Rule as the data show it: active = growth inhibition above about 70%; inactive = the rest.

Tests used:
[1] = NCI Yeast Anticancer Drug Screen. Data for the rad50 strain (AID 155);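 also: 0% = growth of vehicle-only cultures of the same strain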; settings: S. cerevisiae rad50 strain growth inhibition, hits give high values
Summary of the method: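 Genetically altered yeast (DNA repair pathway); compound treatment; growth inhibition vs vehicle ctrl.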

[2] = NCI Yeast Anticancer Drug Screen. Data for the mec2-1 strain (AID 157); settings: S. cerevisiae mec2-1 strain, hits give high values
Summary of the method: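 Each compound was tested on mec2-1 yeast, a strain altered in DNA damage repair or cell cycle control. Growth inhibition is reported relative to vehicle.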

[3] = NCI Yeast Anticancer Drug Screen. Data for the sgs1 mgt1 strain (AID 161);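 also: 0% = growth of cultures given vehicle only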; settings: S. cerevisiae sgs1 mgt1 strain, hits give high values
Summary of the method: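 Genetically altered yeast, compound exposure, growth inhibition relative to vehicle.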

[4] = NCI Yeast Anticancer Drug Screen. Data for the cln2 rad14 strain (AID 165);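 also: 0% = growth equal to vehicle treated cultures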; settings: S. cerevisiae cln2 rad14 strain, hits give high values
Summary of the method: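 Test compounds were added to cln2 rad14 yeast cultures; inhibition of growth was then determined by comparison with vehicle treatment.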

[5] = NCI Yeast Anticancer Drug Screen. Data for the bub3 strain (AID 167); settings: S. cerevisiae bub3 mutant strain, hits give high values
Summary of the method: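 Yeast carrying a defined mutation is treated with each compound, and growth is compared with that of vehicle-exposed cells to give inhibition.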

[6] = NCI Yeast Anticancer Drug Screen. Data for the mlh1 rad18 strain (AID 175); settings: S. cerevisiae mlh1 rad18 strain growth inhibition, hits give high values
Summary of the method: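 Inhibition values reflect reduced growth of mutant yeast versus vehicle-treated controls following compound exposure; the mutations affect DNA damage repair.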

[7] = at 5.0 µM (retest, dose inferred, filed as 0.5)
[8] = at 50.0 µM (retest, dose inferred, filed as 5.0)

| SMILES | growth inhibition [1, 7] | growth inhibition [1, 8] | growth inhibition ([1]; at 50.0 µM) | growth inhibition [2, 7] | growth inhibition [2, 8] | growth inhibition ([2]; at 50.0 µM) | growth inhibition [3, 7] | growth inhibition [3, 8] | growth inhibition ([3]; at 50.0 µM) | growth inhibition [4, 7] [%] | growth inhibition [4, 8] | growth inhibition ([4]; at 50.0 µM) | growth inhibition [5, 7] | growth inhibition [5, 8] | growth inhibition ([5]; at 50.0 µM) | growth inhibition [6, 7] | growth inhibition [6, 8] | growth inhibition ([6]; at 50.0 µM) |
| --- | --- | --- | --- | --- | --- | --- | --- | --- | --- | --- | --- | --- | --- | --- | --- | --- | --- | --- |
| COc1ccc(-c2nc(N)n(C)c2SSc2c(-c3ccc(OC)cc3)nc(N)n2C)cc1 | 2% | 26% | 23.6% | -4% | 26% | 5.2% | 28% | 27% | 2.5% | 6 | 30% | 6.95% | 41% | 50% | 3.6% | -2% | 28% | -15.6% |
| CCC(=O)C(=O)CC1CC(c2ccco2)=Nc2ccccc2S1 (configuration not stated) | 9% | 97% (active) | -0.45% | 13% | 98% (active) | 5.65% | 28% | 94% (active) | 22.6% | 6 | 97% (active) | -24.4% | 14% | 96% (active) | 6.35% | 14% | 98% (active) | 18.5% |
| CC(C)(C)c1ccc(-c2nnc(SCc3ccc(Cl)cc3)n2-c2cccc(C(F)(F)F)c2)cc1 | -14% | -34% | 52.6% | -20% | -26% | 5.9% | -13% | -30% | -3.2% | 9 | -14% | -20.9% | 7% | -9% | 14.4% | -28% | -29% | -19.6% |
| COc1ccc(/C=C2\CN(C)C/C(=C\c3ccc(OC)c(OC)c3OC)C2=O)c(OC)c1OC | 27% | 96% (active) | 85.4% (active) | 1% | 97% (active) | 93.5% (active) | 7% | 98% (active) | 92% (active) | 7 | 86% (active) | 91.2% (active) | 14% | 96% (active) | 95.8% (active) | -4% | 97% (active) | 91.3% (active) |
| CC(C)OCc1cccc2ccnc(COC(C)C)c12 | -20% | 53% | 20.8% | 8% | 14% | 25.6% | -10% | 35% | 24.9% | -15 | 87% (active) | 20.6% | -11% | 91% (active) | 20.2% | 28% | 50% | 25.1% |
| O=C(CCN1CCCCC1)N1CCc2c([nH]c3ccccc23)C1c1cccnc1 (configuration not stated) | -8% | 8% | 13.1% | 1% | 16% | 1.2% | 0% | -8% | -5.35% | 5 | 22% | -6.8% | 4% | 46% | -0.3% | 2% | -4% | -14.4% |
| CC(C)C(OC(=O)c1ccc(NCC2=CC(=O)C=CC2=O)cc1)C(C)C | 22% | 37% | 17% | 15% | 40% | 11.3% | 23% | 53% | 73% (active) | 21 | 32% | 73.8% (active) | 27% | 61% | 70.5% (active) | 17% | 44% | -10.4% |
| Oc1ccc(N(Cc2ccccc2)Cc2ccccc2)cc1 | 4% | 47% | 98.2% (active) | 4% | 58% | 97.9% (active) | 6% | 40% | 98.4% (active) | 0 | 93% (active) | 97.7% (active) | 7% | 89% (active) | 97.6% (active) | 6% | 69% | 97.3% (active) |
| Cc1c(N=Nc2ccc(Br)cc2)c(-c2ccccc2)nn1C(N)=S | -2% | 93% (active) | 97.7% (active) | 1% | 97% (active) | 97.5% (active) | 7% | 97% (active) | 98% (active) | -4 | 94% (active) | 95.4% (active) | 7% | 95% (active) | 96.5% (active) | 0% | 97% (active) | 97.7% (active) |
| Clc1ccc(SCCN2CCN(CCSc3ccc(Cl)cc3)CC2)cc1 | 76% (active) | 98% (active) | 83.2% (active) | 79% (active) | 99% (active) | 77.9% (active) | 92% (active) | 99% (active) | 94.2% (active) | 54 | 98% (active) | 86.9% (active) | 85% (active) | 99% (active) | 92.1% (active) | 88% (active) | 99% (active) | 96.6% (active) |
| S=C(Nc1ccccc1)N(Cc1ccccc1)c1ccccc1 | -7% | 51% | 62% | 10% | 57% | 28.6% | -7% | 50% | 46.2% | -8 | 8% | 32.5% | 3% | 42% | 65.9% | 4% | 72% (active) | 48.7% |
| N#CC=Cc1ccc([N+](=O)[O-])s1 (mixture of isomers) | 41% | 99% (active) | 89.8% (active) | 39% | 98% (active) | 90.8% (active) | 59% | 99% (active) | 90.8% (active) | 32 | 99% (active) | 90.8% (active) | 70% (active) | 99% (active) | 88.5% (active) | 50% | 98% (active) | 91.1% (active) |
| Cc1cc([N+](=O)[O-])cc(C)c1OC(=O)Nc1c(Cl)cccc1Cl | 37% | 37% | 31.6% | 30% | 45% | 22.1% | 46% | 71% (active) | 55.4% | 32 | 36% | 22.1% | 24% | 68% | 23.1% | 48% | 56% | 24.1% |
| O=C(Nc1c(Cl)cccc1Cl)OCc1ccc2c(c1)OCO2 | 46% | 54% | 35.8% | 33% | 32% | 48.6% | 44% | 53% | 50% | 33 | 43% | 14.3% | 46% | 73% (active) | 43% | 41% | 42% | 35.9% |
| Cc1ccccc1N=Nc1ccccc1 | 21% | 98% (active) | 99.4% (active) | 17% | 99% (active) | 99.4% (active) | 22% | 99% (active) | 99.5% (active) | 12 | 98% (active) | 99.3% (active) | 48% | 98% (active) | 99.3% (active) | 39% | 98% (active) | 99.4% (active) |
| O=C(O)c1cc(Br)ccc1OCc1ccc(Cl)cc1 | -1% | 28% | 43.9% | -1% | 19% | 51.2% | -7% | 5% | 58% | -13 | 27% | 79.4% (active) | -8% | 9% | -2.25% | -8% | 12% | 52.9% |
| O=c1c2cc3ccccc3cc2c(=O)n2n1CC=CC2 | 8% | 39% | 74.2% (active) | -1% | 6% | 15.9% | 9% | 18% | 22% | 4 | 10% | 26.8% | 2% | -1% | -0.8% | 25% | 46% | 10.8% |
| CCCCCCCOC(=O)CSC#N | 61% | 99% (active) | 99.2% (active) | 52% | 99% (active) | 99.3% (active) | 95% (active) | 99% (active) | 99% (active) | 29 | 99% (active) | 98.5% (active) | 86% (active) | 99% (active) | 99.3% (active) | 90% (active) | 98% (active) | 99.3% (active) |
| Cc1ccccc1SCc1nc2ccccc2c(C)[n+]1[O-] | -3% | 73% (active) | 35.5% | 4% | 63% | 45.2% | 9% | 68% | 58.7% | -1 | 44% | 35% | -1% | 69% | 59% | 42% | 89% (active) | 59.9% |
